# Only some compounds are listed: those with a hit (about 2.4% of all), similar ones and a draw of the others.
# GSIS activator: primary screen for activators of insulin secretion dependent on glucose, INS-1E cells, GLuc reporter luminescence | INS-1E GLuc reporter insulin secretion, 2-3 h | activation, % at 16.6 µM | hit rate 0.61% among 370,000 | AID 743287;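 active = lowest replicate activation of at least 40%, so every replicate reaches that level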;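 also: 0% = median of neutral control wells and 100% = median of IBMX positive control wells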
# Wnt bcat act: activates Wnt/beta-catenin signaling in a reporter cell assay; activator, plate reader; AID 743398; hit rate 1.2% among 300,000; activation, % at 9.35 µM; in the data active = activation above about 30%, passing the limit was not always enough;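 also: 0% = neutral control wells and 100% = positive control wells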
# miR-122 sensor: inhibitors of miR-122 in Huh7 cells; Huh7 miR-122 Renilla luciferase sensor, 48 h; neutral wells = 0, positive control = 100; activation (reporter increase), % at 12.5 µM; hit rate 0.3% among 340,000; AID 602342;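 active = mean replicate activation score at least 90 and every replicate individually at or above 90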;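 also: higher luciferase means less miR-122 activity so hits act as miR-122 inhibitors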
# NSD2 inh: NSD2 (human) methyltransferase inhibition. hit rate 0.54% among 310,000. O96028. inhibition, % at 12.5 µM. NSD2 peptide methylation, AlphaScreen, 120 min
# Target sequence (O96028 whole entry, looked up): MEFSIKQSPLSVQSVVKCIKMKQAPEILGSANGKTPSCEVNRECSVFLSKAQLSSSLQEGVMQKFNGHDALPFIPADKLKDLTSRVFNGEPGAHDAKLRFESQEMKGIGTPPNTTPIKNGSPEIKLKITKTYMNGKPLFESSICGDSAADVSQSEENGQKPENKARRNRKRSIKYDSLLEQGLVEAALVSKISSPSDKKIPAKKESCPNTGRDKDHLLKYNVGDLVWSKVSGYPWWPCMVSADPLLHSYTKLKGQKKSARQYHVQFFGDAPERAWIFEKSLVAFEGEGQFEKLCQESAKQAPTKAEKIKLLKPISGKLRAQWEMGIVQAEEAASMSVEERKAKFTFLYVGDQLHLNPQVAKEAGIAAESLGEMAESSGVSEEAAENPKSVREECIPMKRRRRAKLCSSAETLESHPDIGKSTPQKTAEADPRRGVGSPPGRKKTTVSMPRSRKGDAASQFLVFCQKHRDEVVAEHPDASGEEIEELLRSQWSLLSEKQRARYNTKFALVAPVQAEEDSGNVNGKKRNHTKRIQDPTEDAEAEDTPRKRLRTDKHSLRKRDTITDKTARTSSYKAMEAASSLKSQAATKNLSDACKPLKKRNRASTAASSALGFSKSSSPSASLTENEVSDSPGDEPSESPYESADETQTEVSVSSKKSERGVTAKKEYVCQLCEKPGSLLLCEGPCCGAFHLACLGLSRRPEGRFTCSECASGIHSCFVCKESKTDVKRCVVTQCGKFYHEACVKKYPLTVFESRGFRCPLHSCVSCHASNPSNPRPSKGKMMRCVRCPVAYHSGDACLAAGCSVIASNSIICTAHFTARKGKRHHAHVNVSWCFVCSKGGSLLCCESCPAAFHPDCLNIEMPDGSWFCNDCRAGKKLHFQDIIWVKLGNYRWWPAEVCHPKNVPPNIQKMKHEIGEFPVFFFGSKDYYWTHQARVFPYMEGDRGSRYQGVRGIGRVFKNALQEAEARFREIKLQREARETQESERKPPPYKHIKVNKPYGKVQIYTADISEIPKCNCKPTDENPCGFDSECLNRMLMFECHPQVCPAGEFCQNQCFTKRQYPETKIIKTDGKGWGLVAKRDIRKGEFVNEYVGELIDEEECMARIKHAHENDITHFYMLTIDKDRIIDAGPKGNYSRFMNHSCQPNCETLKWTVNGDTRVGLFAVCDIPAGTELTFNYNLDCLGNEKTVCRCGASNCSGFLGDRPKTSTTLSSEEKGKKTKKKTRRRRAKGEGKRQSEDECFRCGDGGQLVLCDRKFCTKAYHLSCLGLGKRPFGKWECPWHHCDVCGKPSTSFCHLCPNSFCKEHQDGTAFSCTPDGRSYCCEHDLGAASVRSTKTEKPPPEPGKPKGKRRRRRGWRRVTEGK
# MITF act: MITF TRPM1 promoter activation in melanoma cells. SK-MEL-5 TRPM1-promoter luciferase, 24 h; % of positive control, neutral wells = 0. activation, % at 12.5 µM. hit rate 0.75% among 300,000. AID 588334;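 active = mean activation of at least 80% with every replicate also reaching 80%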;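 also: 0% = neutral control wells and 100% = parthenolide positive control wells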
# Dyrk1A ADPGlo: blocks rat Dyrk1A kinase activity | Q63470 | AID 504441 | inhibition, % at 12.5 µM | hit rate 0.43% among 310,000 | ADP-Glo luminescence, NFATc1 peptide;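 also: plate controls were vehicle with enzyme for no effect and no enzyme for full effect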
# Starred values were filed as active, the others as inactive; ? = inconclusive; . = no result given; [ ] = another dose, or the depositor's remark. Rule as the data show it, unless noted: active = inhibition above about 50%; inactive = the rest.
SMILES,GSIS activator,Wnt bcat act,miR-122 sensor,NSD2 inh,MITF act,Dyrk1A ADPGlo
Clc1ccccc1C=NNc1ccccn1,2,39*,.,-1,35,3
O=C(NCCc1cccs1)c1ccc(Cl)cc1,11,10,.,-5,24,.
CC(C)Cc1nc2n[nH]c(N)c2c2c1COC(C)(C)C2,80*,.,-6,-2,-10,-8
N#C/C(=C\c1cccs1)C(=O)NCC1CCCO1 (centres undefined),11,39*,-3,-2,.,4
CS(=O)(=O)Nc1ccc(C(=O)NCCC2=CCCCC2)cc1,.,11,-11,23,45,.
O=C(Nc1ccc(F)cc1)N1C[C@H]2[C@@H](c3ccccc31)[C@@H](CO)N2C(=O)Cc1ccccn1,-11,.,-21[16.7 µM],.,.,.
c1ccc(-c2ccc(-c3nc(-c4cccnc4)no3)cc2)cc1,.,?,-6,14,48,0
Cc1cccc(C)c1-n1cccc1/C=C1/C(=N)N2C(=NC1=O)SN=C2S(C)(=O)=O,-19,-6,.,.,3,-2
COc1ccc2c3c(n(C)c2c1)[C@@H](CO)N(Cc1ccccc1OC)CC31CCN(C)CC1,-4,.,.,.,.,.
Cc1nc(N)nc(N)c1-c1ccc(Cl)c(Cl)c1,.,-4,1,-3,-27,0
C[C@@H]1CN([C@@H](C)CO)C(=O)c2cc(C#Cc3cccnc3)cnc2O[C@H]1CN(C)Cc1ccccc1,6,.,6[16.7 µM],.,.,.
C[C@H]1CN=C(N(C)C)N1CC1CCCC1,54*,-4,3,.,-10,9
CC(=O)Nc1ccc(NC(=O)C(C)OC(=O)c2ccccc2NS(=O)(=O)c2cccs2)cc1 (centres undefined),0,-3,0,-1,1,-6
Cc1cc(NC(=O)c2ccccc2)ncc1NC(=O)c1ccco1,.,38*,-8,-6,32,8
Cc1ccc(NC(=O)NNC(=O)Cn2nc(-c3ccccc3)c(-c3ccccc3)c(C#N)c2=O)cc1,.,.,104*,5,-27,2
Cc1ccc(S(=O)(=O)N[C@H]2CC[C@H](CCn3cc(C4(O)CCCC4)nn3)O[C@@H]2CO)cc1,3,.,.,.,.,.
Nc1[nH]n(-c2ccccc2)c(=O)c1N=Nc1ccc2c(c1)OCCO2,12,34*,-11,21,61,1
C[C@H](CO)N1C[C@H](C)[C@H](CN(C)C(=O)NC2CCCCC2)Oc2ccc(N(C)C)cc2C1=O,-1,.,-3[16.7 µM],.,.,.
COc1ccc(S(=O)(=O)N2CCC(C(=O)NCc3ccccn3)CC2)cc1OC,46*,.,-1,-5,-5,-2
Cc1noc(C)c1NC(=O)N[C@H]1C=C[C@H](CC(=O)Nc2ccc(-c3ccccc3)cc2)O[C@H]1CO,-3,.,-15[16.7 µM],.,.,.
Cc1ccc(NC(=O)ON=C2CCCC2)cc1,9,19,.,-2,97*,-5
O=C(N=Nc1c(O)n(Cc2ccccc2)c2ccccc12)c1cc2ccccc2cc1O,5,-1,.,-1,89*,1
Clc1ccccc1-c1nc(-c2cccnc2)no1,.,.,-1,3,3,11
C[C@H](CO)N1C[C@H](C)[C@@H](CN(C)Cc2ccncc2)Oc2ccc(NC(=O)Nc3ccc4c(c3)OCO4)cc2CC1=O,-14,.,-7[16.7 µM],.,.,.
CN(C)CCNC(=O)c1cc2c(s1)-c1ccc(Cl)cc1SC2,228*,7,.,32,-99,34
SMILES,GSIS activator,Wnt bcat act,miR-122 sensor,NSD2 inh,MITF act,Dyrk1A ADPGlo
OC(COc1cccc2ccccc12)CN1CCOCC1 (centres undefined),-3,-1,-1,-1,-4,.
O=C(Nc1ccccn1)c1ccc(Cl)s1,-3,16,2,-1,161*,.
O=C(OCc1ccccc1)c1cccc(-c2nnn(Cc3ccccc3)n2)c1,.,45*,-14,.,23,-6
COc1ccc(C(=S)Nc2ccc(N(C)C)cc2)cc1,.,68*,3,4,67,5
CC(C)=CC(=O)Nc1ccc(Cl)cc1,-2,45*,.,-3,89*,-39
O=C(C[C@@H]1CC[C@@H](NC(=O)NC2CCCC2)[C@@H](CO)O1)NCc1ccc(F)cc1,-3,.,6[16.7 µM],.,.,.
